Holding throughout (experiment): DAPPL (digital affinity profiling via proximity ligation, sequencing); 10 mM Tris-HCl pH 7.5, 50 mM NaCl, 1 mM DTT, 4% glycerol, room temperature, 30 min; GST-TFs on glutathione beads, 16-mer random dsDNA library, 0.1% formaldehyde crosslink after washing; high values mean tight binding
One experiment has as its target T1, FLI1 (Homo sapiens, UniProt Q01543 1-452).
T1 sequence: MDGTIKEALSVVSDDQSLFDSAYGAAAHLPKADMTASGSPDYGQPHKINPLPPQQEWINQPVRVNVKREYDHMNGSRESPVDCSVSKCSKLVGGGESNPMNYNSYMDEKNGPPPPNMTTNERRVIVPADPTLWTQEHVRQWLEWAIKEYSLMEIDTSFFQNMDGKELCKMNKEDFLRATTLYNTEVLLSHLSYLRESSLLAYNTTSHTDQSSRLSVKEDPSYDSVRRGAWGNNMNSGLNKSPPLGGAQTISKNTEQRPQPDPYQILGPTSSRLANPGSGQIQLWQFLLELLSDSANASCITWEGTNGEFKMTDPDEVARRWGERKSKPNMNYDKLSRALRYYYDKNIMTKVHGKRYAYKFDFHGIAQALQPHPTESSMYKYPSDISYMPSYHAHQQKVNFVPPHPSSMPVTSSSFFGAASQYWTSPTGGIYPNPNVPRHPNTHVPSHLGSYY
Conditions: protein: recombinant; tags: N-terminal GST; dsDNA, one strand shown. The method in brief:
(§1)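 In yeast, human transcription factors were expressed with a GST fusion, then pulled down on glutathione beads and given DNA barcodes. Pooled with a tag-only sample, they were exposed to 200 nmole of a 16-mer random double-stranded DNA library (Tris/NaCl/DTT/glycerol buffer, room temperature, 30 min), washed, crosslinked with 0.1% formaldehyde, proximity-ligated using BsaI/T4 ligase for 1 h at 37 °C, PCR-amplified and read on an Illumina NextSeq500. Each hexamer's frequency of reads for a factor, divided by the matching frequency for the tag-only sample, gives the binding signal.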

For a further experiment, the target named is T2, ELK1 (Homo sapiens, UniProt P19419 1-428).
T2 sequence: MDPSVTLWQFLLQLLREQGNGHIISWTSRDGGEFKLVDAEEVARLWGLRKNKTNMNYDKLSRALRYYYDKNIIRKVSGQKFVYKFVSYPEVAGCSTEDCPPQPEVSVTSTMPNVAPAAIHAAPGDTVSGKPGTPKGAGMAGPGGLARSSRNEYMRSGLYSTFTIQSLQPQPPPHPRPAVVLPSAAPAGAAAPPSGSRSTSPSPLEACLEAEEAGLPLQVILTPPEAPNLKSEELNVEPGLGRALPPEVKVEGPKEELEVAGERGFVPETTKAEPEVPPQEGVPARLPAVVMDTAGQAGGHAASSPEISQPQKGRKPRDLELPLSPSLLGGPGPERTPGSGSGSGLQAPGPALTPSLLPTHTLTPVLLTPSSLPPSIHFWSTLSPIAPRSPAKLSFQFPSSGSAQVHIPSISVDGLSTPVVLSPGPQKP
As to conditions: protein: recombinant; tags: N-terminal GST; dsDNA, one strand shown. The method in brief:
as §1

Another experiment deals with T3, GABPA (Homo sapiens, UniProt Q06546 1-454).
T3 sequence: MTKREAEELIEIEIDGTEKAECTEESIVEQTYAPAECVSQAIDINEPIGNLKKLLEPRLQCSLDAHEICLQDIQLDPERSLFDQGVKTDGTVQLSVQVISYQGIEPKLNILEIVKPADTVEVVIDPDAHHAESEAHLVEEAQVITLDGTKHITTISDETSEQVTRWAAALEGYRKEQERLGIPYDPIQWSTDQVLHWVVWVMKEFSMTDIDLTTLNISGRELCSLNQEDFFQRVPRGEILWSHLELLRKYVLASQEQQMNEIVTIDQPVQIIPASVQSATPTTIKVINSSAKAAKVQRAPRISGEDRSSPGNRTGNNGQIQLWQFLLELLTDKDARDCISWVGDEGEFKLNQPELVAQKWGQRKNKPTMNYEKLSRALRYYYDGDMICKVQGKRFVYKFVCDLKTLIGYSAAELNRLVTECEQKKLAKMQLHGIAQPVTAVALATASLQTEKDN
As to conditions: protein: recombinant; tags: N-terminal GST; dsDNA, one strand shown. The method in brief: as §1

The target of another experiment is T4, ERG (Homo sapiens, UniProt P11308 1-479).
T4 sequence: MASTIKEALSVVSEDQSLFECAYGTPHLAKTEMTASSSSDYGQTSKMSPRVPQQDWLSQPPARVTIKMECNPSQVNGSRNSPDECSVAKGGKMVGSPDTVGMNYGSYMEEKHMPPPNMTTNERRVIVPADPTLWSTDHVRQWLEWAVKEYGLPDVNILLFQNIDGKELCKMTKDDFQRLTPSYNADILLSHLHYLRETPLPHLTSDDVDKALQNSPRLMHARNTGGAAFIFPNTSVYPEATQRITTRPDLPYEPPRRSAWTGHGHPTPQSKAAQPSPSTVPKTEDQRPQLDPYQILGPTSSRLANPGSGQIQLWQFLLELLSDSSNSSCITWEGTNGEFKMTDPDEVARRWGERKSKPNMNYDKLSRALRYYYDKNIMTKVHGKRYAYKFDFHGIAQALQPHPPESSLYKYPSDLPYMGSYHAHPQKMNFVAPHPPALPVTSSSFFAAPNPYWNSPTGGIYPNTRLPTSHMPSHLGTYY
As to conditions: protein: recombinant; tags: N-terminal GST; dsDNA, one strand shown. The method in brief:
as §1

The target in another experiment is ELF1 (Homo sapiens, UniProt P32519 1-619). Conditions: protein: recombinant; tags: N-terminal GST; dsDNA, one strand shown. Put shortly: as §1
Chain of ELF1 (P32519 whole entry): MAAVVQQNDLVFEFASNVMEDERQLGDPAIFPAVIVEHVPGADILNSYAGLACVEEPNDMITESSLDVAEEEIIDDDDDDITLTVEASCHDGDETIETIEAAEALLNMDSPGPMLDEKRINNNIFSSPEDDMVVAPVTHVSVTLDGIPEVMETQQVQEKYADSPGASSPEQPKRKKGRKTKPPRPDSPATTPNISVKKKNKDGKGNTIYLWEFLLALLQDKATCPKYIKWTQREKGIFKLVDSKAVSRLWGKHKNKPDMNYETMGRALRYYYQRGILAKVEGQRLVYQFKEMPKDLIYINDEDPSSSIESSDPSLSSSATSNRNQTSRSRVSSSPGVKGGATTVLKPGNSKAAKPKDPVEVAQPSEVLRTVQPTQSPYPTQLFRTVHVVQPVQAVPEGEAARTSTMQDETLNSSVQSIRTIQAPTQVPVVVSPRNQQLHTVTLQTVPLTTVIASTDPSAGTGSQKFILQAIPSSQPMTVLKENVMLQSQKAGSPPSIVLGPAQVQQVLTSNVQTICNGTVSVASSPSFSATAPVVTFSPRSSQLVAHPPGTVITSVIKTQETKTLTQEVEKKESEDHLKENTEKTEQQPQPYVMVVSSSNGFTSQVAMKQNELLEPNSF
The next experiment has as its target T5, EHF (Homo sapiens, UniProt Q9NZC4 1-300).
T5 sequence: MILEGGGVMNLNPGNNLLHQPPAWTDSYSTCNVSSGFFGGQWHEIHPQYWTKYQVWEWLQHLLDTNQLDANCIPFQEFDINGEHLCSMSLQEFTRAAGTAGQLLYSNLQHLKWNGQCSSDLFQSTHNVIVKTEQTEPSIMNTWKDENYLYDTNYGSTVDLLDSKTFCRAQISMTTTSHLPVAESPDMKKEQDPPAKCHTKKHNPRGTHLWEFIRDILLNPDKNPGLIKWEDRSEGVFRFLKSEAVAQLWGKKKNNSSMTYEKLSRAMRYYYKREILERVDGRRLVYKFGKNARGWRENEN
Conditions: protein: recombinant; tags: N-terminal GST; dsDNA, one strand shown. The method in brief: as §1

The next experiment deals with SPI1 (Homo sapiens, UniProt P17947 1-270). As to conditions: protein: recombinant; tags: N-terminal GST; dsDNA, one strand shown. The method in brief: as §1
Another experiment concerns the target SPIB (Homo sapiens, UniProt Q01892 1-262). As to conditions: protein: recombinant; tags: N-terminal GST; dsDNA, one strand shown. The method in brief: as §1
The next experiment concerns the target T6, ELK3 (Homo sapiens, UniProt P41970 1-407).
T6 sequence: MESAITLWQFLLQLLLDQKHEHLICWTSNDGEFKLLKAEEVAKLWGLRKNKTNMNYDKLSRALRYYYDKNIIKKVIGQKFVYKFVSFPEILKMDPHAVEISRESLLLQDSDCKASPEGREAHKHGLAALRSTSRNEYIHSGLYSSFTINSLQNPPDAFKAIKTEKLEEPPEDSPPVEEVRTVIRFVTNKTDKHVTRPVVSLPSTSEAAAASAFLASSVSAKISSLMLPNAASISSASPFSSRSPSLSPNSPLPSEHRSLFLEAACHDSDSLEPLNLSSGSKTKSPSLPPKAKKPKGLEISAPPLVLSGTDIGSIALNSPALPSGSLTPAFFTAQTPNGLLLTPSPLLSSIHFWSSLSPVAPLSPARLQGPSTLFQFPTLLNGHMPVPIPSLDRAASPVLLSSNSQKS
Conditions: protein: recombinant; tags: N-terminal GST; dsDNA, one strand shown. Put shortly: as §1

Another experiment deals with T7, FEV (Homo sapiens, UniProt Q99581 1-238).
T7 sequence: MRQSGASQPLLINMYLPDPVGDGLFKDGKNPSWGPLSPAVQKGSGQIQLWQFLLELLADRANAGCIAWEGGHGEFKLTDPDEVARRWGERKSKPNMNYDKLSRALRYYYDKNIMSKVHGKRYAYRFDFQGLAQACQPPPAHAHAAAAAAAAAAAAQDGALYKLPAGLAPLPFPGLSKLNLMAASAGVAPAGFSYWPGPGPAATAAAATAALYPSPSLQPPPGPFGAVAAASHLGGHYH
Conditions: protein: recombinant; tags: N-terminal GST; dsDNA, one strand shown. Put shortly: as §1

The next experiment addresses ETV5 (Homo sapiens, UniProt P41161 1-510). As to conditions: protein: recombinant; tags: N-terminal GST; dsDNA, one strand shown. The method in brief: as §1
The target of the next experiment is HSF1 (Homo sapiens, UniProt Q00613 1-529). Conditions: protein: recombinant; tags: N-terminal GST; chain copies: 3; dsDNA, one strand shown. The method in brief: as §1
Chain of HSF1 (Q00613 whole entry): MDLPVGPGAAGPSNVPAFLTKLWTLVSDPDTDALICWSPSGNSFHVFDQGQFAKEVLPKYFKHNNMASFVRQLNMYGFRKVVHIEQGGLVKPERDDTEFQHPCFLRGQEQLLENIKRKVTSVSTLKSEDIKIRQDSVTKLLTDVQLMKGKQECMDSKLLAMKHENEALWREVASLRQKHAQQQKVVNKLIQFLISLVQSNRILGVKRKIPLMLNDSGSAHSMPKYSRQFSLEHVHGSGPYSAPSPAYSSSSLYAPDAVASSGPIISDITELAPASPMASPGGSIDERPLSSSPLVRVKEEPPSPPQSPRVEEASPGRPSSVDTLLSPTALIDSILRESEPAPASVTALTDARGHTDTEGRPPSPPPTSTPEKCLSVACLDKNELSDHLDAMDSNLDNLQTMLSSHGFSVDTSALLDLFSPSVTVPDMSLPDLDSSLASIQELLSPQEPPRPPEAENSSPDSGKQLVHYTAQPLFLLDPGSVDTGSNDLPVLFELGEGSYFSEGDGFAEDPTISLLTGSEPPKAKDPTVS
The next experiment addresses T8, SPIC (Homo sapiens, UniProt Q8N5J4 1-248).
T8 sequence: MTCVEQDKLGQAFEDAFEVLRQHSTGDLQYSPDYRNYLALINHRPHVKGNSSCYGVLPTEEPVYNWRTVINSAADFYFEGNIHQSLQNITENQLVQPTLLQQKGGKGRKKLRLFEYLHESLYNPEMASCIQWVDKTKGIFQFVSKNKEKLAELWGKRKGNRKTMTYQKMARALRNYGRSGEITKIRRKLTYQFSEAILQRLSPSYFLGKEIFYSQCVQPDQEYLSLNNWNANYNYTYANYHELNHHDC
Conditions: protein: recombinant; tags: N-terminal GST; dsDNA, one strand shown. The method in brief: as §1

The next experiment concerns the target ELF4 (Homo sapiens, UniProt Q99607 1-663). As to conditions: protein: recombinant; tags: N-terminal GST; dsDNA, one strand shown. Put shortly:
as §1

The next experiment addresses T9, ELK4 (Homo sapiens, UniProt P28324-2 1-405).
T9 sequence: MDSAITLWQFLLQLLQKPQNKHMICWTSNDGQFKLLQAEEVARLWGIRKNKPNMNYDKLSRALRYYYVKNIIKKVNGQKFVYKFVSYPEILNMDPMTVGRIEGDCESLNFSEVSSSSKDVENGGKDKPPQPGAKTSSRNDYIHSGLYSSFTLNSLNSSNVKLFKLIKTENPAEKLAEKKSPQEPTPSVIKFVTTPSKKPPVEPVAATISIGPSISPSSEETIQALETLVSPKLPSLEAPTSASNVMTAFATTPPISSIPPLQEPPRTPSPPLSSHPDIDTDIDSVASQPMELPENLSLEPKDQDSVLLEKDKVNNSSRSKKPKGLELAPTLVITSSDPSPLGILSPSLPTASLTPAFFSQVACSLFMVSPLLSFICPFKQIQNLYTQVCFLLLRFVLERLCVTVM
As to conditions: protein: recombinant; tags: N-terminal GST; dsDNA, one strand shown. Put shortly:
as §1

Another experiment concerns the target T10, ETV2 (Homo sapiens, UniProt O00321 1-342).
T10 sequence: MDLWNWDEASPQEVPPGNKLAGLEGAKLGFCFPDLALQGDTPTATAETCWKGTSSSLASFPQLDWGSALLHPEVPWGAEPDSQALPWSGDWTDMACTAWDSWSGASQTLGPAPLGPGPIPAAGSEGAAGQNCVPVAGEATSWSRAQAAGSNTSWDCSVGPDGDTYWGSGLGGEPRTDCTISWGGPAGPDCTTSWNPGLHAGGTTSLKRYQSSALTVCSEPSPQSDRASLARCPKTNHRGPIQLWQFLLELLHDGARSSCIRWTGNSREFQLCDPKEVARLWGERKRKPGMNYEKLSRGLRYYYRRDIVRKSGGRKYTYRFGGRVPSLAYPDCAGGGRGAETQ
As to conditions: protein: recombinant; tags: N-terminal GST; dsDNA, one strand shown. The method in brief: as §1

The target of the next experiment is T11, ELF3 (Homo sapiens, UniProt P78545 1-371).
T11 sequence: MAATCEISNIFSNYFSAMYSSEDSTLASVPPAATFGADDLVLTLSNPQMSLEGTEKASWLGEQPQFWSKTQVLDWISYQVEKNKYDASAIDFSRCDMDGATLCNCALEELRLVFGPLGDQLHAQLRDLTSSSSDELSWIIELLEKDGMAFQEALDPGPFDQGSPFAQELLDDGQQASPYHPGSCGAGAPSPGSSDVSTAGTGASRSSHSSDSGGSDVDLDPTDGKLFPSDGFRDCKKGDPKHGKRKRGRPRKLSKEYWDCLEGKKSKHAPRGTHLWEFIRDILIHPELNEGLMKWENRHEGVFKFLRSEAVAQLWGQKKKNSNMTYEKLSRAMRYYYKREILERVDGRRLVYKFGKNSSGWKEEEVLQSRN
As to conditions: protein: recombinant; tags: N-terminal GST; dsDNA, one strand shown. The method in brief:
as §1

Another experiment addresses CRX (Homo sapiens, UniProt O43186 1-299). As to conditions: protein: recombinant; tags: N-terminal GST; dsDNA, one strand shown. The method in brief:
as §1

A further experiment addresses ETV1 (Homo sapiens, UniProt P50549 1-477). Conditions: protein: recombinant; tags: N-terminal GST; dsDNA, one strand shown. Put shortly: as §1

Chain of ETV5 (P41161 whole entry): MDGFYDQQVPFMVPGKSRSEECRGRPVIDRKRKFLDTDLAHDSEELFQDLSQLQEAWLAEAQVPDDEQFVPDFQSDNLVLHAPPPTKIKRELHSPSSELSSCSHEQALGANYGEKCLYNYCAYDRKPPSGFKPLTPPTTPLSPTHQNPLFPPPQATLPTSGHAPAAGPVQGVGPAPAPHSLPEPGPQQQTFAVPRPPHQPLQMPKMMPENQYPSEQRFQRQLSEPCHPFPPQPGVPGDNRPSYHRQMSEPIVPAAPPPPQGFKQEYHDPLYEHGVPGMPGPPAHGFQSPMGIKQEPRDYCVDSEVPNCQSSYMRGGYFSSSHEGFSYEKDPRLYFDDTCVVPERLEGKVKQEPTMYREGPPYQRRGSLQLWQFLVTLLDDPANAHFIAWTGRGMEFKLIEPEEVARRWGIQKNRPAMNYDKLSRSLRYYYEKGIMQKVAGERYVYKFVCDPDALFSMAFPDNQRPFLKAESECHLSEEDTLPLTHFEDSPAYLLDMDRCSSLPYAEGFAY
Chain of SPIB (Q01892 whole entry): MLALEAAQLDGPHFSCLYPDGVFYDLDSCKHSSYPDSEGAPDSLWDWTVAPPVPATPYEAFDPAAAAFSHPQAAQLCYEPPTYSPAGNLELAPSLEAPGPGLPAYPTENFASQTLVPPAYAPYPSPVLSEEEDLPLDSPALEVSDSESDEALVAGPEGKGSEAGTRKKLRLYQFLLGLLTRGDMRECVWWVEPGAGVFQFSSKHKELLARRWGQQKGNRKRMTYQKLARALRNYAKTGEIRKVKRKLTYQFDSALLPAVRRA
Chain of ETV1 (P50549 whole entry): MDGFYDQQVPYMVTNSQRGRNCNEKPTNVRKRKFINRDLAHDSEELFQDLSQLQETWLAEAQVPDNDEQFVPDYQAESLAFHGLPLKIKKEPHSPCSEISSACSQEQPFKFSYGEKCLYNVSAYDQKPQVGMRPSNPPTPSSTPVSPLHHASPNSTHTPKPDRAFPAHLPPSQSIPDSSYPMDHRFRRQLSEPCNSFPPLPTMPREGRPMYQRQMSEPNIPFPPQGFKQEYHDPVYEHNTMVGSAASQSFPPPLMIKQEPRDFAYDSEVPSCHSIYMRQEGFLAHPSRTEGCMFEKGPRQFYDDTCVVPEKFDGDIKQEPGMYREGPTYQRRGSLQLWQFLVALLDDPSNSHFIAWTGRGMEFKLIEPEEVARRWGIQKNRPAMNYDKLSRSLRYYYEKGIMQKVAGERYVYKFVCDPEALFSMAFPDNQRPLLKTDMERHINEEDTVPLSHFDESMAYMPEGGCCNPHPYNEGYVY
Chain of CRX (O43186 whole entry): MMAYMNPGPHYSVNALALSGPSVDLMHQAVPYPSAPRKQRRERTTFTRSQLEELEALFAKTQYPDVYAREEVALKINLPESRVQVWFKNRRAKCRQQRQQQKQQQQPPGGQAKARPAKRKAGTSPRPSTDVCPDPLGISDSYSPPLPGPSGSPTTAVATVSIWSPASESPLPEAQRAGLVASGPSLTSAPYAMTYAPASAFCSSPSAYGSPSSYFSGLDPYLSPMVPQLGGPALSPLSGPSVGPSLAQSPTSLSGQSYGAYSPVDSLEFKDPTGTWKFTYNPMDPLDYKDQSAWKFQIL
Chain of ELF4 (Q99607 whole entry): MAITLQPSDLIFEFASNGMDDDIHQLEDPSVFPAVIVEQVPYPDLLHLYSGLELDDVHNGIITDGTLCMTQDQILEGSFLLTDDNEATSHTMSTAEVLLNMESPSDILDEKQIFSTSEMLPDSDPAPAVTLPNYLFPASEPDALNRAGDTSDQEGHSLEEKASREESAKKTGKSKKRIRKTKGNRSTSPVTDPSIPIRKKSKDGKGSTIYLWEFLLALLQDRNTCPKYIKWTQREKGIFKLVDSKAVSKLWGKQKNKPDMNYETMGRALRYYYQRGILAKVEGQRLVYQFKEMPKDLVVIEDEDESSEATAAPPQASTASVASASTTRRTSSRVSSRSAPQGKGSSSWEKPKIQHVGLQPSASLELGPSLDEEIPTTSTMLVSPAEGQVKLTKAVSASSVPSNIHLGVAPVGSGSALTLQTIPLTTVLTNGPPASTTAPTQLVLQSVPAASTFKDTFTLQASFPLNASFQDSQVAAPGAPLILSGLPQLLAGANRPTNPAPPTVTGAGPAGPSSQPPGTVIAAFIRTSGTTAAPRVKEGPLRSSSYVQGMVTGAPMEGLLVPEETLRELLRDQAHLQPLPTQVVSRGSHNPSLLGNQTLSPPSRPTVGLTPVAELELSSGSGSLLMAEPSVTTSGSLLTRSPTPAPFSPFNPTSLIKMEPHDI

Turning to GCTCGA, the binding signal with FLI1 is 1.22 fold enrichment (6-mer frequency, TF over GST control); with ELK1, 1.12 fold enrichment (6-mer frequency, TF over GST control); with GABPA it was 1.15 fold enrichment (6-mer frequency, TF over GST control); in the experiment with ERG, 1.2 fold enrichment (6-mer frequency, TF over GST control); in the experiment with ELF1 it was 1.21 fold enrichment (6-mer frequency, TF over GST control); in the experiment with EHF it was 1.19 fold enrichment (6-mer frequency, TF over GST control). For the same sequence, the binding signal with SPI1 is 1.22 fold enrichment (6-mer frequency, TF over GST control); in the experiment with SPIB, 1.24 fold enrichment (6-mer frequency, TF over GST control); with ELK3 it was 1.13 fold enrichment (6-mer frequency, TF over GST control); with FEV it was 1.25 fold enrichment (6-mer frequency, TF over GST control); in the experiment with ETV5, 1.22 fold enrichment (6-mer frequency, TF over GST control); in the experiment with HSF1, 1.74 fold enrichment (6-mer frequency, TF over GST control). In addition, the binding signal in the experiment with SPIC is 1.31 fold enrichment (6-mer frequency, TF over GST control); in the experiment with ELF4 it was 1.25 fold enrichment (6-mer frequency, TF over GST control); with ELK4, 1.29 fold enrichment (6-mer frequency, TF over GST control); with ETV2 it was 1.07 fold enrichment (6-mer frequency, TF over GST control); with ELF3, 1.24 fold enrichment (6-mer frequency, TF over GST control); in the experiment with CRX it was 1.17 fold enrichment (6-mer frequency, TF over GST control). The binding signal in the experiment with ETV1 is 1.07 fold enrichment (6-mer frequency, TF over GST control).

(Values after paper PMC7862700, “An all-to-all approach to the identification of sequence-specific readers for epigenetic DNA modifications on cytosine”.)
